Where a name gives a salt, the structure may show the parent alone.

This test concerns Vibrio cholerae. Kind of test: growth AUC normalised to DMSO control (fraction of control); higher = less growth inhibition, active = hit call of the paper. The note with it: 20 µM. The method, boiled down: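 Hemin and NAD were added to the medium for Haemophilus parainfluenzae. All pathogens, after two anaerobic passages, were inoculated at a starting OD578 of 0.01 into pre-reduced mGAM plates with 20 μM compound and 1% DMSO under breathable seals, and OD578 was read hourly for 24 h in three biological replicates. AUC of each growth curve was obtained with the trapezoidal rule up to the exponential-to-stationary transition and normalised to DMSO controls from the same plate.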
On to `Cc1cc2c(cc1S(N)(=O)=O)S(=O)(=O)CCC2` [Meticrane], for which the “growth AUC normalised to DMSO control” value was 1.01 (inactive).

Take `CCCC(CCC)C(=O)O` [Valproic acid]: the “growth AUC normalised to DMSO control” value is 1.05 (inactive).

Take `CNCCC(Oc1ccc(C(F)(F)F)cc1)c1ccccc1` (stereo not given) [Fluoxetine hydrochloride]: the “growth AUC normalised to DMSO control” value is 0.975 (inactive).

As to `Cc1nnc(SCC2=C(C(=O)O)N3C(=O)[C@@H](NC(=O)Cn4cnnn4)[C@H]3SC2)s1` [Cefazolin sodium salt], the “growth AUC normalised to DMSO control” value is 0.126 (active).

On to `Clc1cc(Cl)c(OCC#CI)cc1Cl` [Haloprogin], for which the “growth AUC normalised to DMSO control” value was 1.05 (inactive).

Consider `O=C(O)/C=C/c1ccc(Cn2ccnc2)cc1` [Ozagrel hydrochloride], for which the “growth AUC normalised to DMSO control” value was 0.995 (inactive).

Regarding `CC(=O)OCC(=O)NCCCOc1cccc(CN2CCCCC2)c1` [Roxatidine acetate hydrochloride], the “growth AUC normalised to DMSO control” value is 1 (inactive).

With `O=C(O)CNC(=O)C(CS)Cc1ccccc1` (stereo not given) [Thiorphan], the “growth AUC normalised to DMSO control” value is 1.08 (inactive).

Consider `CCCCOC(=O)c1ccc(O)cc1` [Butylparaben], for which the “growth AUC normalised to DMSO control” value was 0.896 (inactive).

Take `Cc1ccc(S(=O)(=O)NC(=O)NN2CCCCCC2)cc1` [Tolazamide]: the “growth AUC normalised to DMSO control” value was 1.03 (inactive).

Take `COc1cc2nc(N3CCN(C(=O)C4COc5ccccc5O4)CC3)nc(N)c2cc1OC` (stereo not given) [Doxazosin mesylate]: the “growth AUC normalised to DMSO control” value is 0.942 (inactive).

For `CC(Oc1ccccc1)C(=O)N[C@@H]1C(=O)N2[C@@H]1SC(C)(C)[C@@H]2C(=O)O` (stereo not given in full) [Phenethicillin potassium salt], the “growth AUC normalised to DMSO control” value was 1 (inactive).

`Nc1ccccc1S(N)(=O)=O` [o-Sulfanilamide]: the “growth AUC normalised to DMSO control” value is 0.988 (inactive).

For `COc1ccc2[nH]c([S+]([O-])Cc3ncc(C)c(OC)c3C)nc2c1` (stereo not given) [Omeprazole], the “growth AUC normalised to DMSO control” value was 1.05 (inactive).

As to `CC(=O)Oc1ccccc1C(=O)Oc1ccccc1C(=O)O` [Acetylsalicylsalicylic acid], the “growth AUC normalised to DMSO control” value is 0.983 (inactive).

For the compound `NCCCC(O)(P(=O)(O)O)P(=O)(O)O` [Alendronate sodium], the “growth AUC normalised to DMSO control” value is 1.1 (inactive).

Turning to `O=C1Nc2ccc(Cl)cc2[C@@](C#CC2CC2)(C(F)(F)F)O1` [Efavirenz], the “growth AUC normalised to DMSO control” value was 0.999 (inactive).

Take `CC(=O)O[C@]1(C(C)=O)CC[C@H]2[C@@H]3C=C(Cl)C4=CC(=O)[C@@H]5C[C@@H]5[C@]4(C)[C@H]3CC[C@@]21C` [Cyproterone acetate]: the “growth AUC normalised to DMSO control” value was 1 (inactive).

On to `COc1ccc(C(=O)NCc2ccc(OCCN(C)C)cc2)cc1OC` [Itopride], for which the “growth AUC normalised to DMSO control” value is 1.07 (inactive).

As for `O=C(c1ccc(F)cc1)C1CCN(CCn2c(=O)[nH]c3ccccc3c2=O)CC1` [Ketanserin tartrate hydrate], the “growth AUC normalised to DMSO control” value is 0.894 (inactive).

With `C[C@]12C[C@H](O)[C@H]3[C@@H](CCC4=CC(=O)CC[C@@]43C)[C@@H]1CC[C@@H]2C(=O)CO` [Corticosterone], the “growth AUC normalised to DMSO control” value is 0.984 (inactive).

Regarding `C[N+](C)(CCOc1ccccc1)Cc1ccccc1.O=C([O-])c1cc2ccccc2cc1O` [Bephenium hydroxynaphthoate], the “growth AUC normalised to DMSO control” value was 1.03 (inactive).

In the case of `Cc1cnc(C(=O)O)c[n+]1[O-]` [Acipimox], the “growth AUC normalised to DMSO control” value is 0.982 (inactive).

As to `COc1ccc2c(c1)c(CC(=O)OCC(=O)O)c(C)n2C(=O)c1ccc(Cl)cc1` [Acemetacin], the “growth AUC normalised to DMSO control” value is 0.985 (inactive).

On to `CN(C)CCC[C@@]1(c2ccc(F)cc2)OCc2cc(C#N)ccc21` [Escitalopram oxalate], for which the “growth AUC normalised to DMSO control” value is 0.976 (inactive).

Consider `CNCCCC12CCC(c3ccccc31)c1ccccc12` [Maprotiline hydrochloride], for which the “growth AUC normalised to DMSO control” value is 0.942 (inactive).

For `CCN(CC)CCOC(=O)C1(C2CCCCC2)CCCCC1` [Dicyclomine hydrochloride], the “growth AUC normalised to DMSO control” value is 0.889 (inactive).

With `CNCC(O)c1ccc(OC(=O)C(C)(C)C)c(OC(=O)C(C)(C)C)c1` (stereo not given) [Dipivefrin hydrochloride], the “growth AUC normalised to DMSO control” value is 1.05 (inactive).

As for `Cc1ncc([N+](=O)[O-])n1CC(C)O` (stereo not given) [Secnidazole], the “growth AUC normalised to DMSO control” value is 0.99 (inactive).

For the compound `COc1cc(OC)c(C(=O)CCCN2CCCC2)c(OC)c1` [Buflomedil hydrochloride], the “growth AUC normalised to DMSO control” value is 0.997 (inactive).

Consider `Cc1cc(NC(=O)C2=C(O)c3ccccc3S(=O)(=O)N2C)no1` [Isoxicam], for which the “growth AUC normalised to DMSO control” value was 0.901 (inactive).

Regarding `CCN(CC)CCNC(=O)c1cc(Br)c(N)cc1OC` [Bromopride], the “growth AUC normalised to DMSO control” value is 1.01 (inactive).

With `NCCCC[C@H](N[C@@H](CCc1ccccc1)C(=O)O)C(=O)N1CCC[C@H]1C(=O)O` [Lisinopril], the “growth AUC normalised to DMSO control” value was 1.04 (inactive).

For `COCCCC/C(=N\OCCN)c1ccc(C(F)(F)F)cc1` [Fluvoxamine maleate], the “growth AUC normalised to DMSO control” value is 0.943 (inactive).

In the case of `CCN(CC)C(=O)N1CCN(C)CC1` [Diethylcarbamazine citrate], the “growth AUC normalised to DMSO control” value is 0.983 (inactive).

Turning to `C[C@@H]1[C@H](O)[C@@H](C)/C=C/C=C/C=C/C=C/C=C/C=C/C=C/[C@H](O[C@@H]2O[C@H](C)[C@@H](O)[C@H](N)[C@@H]2O)C[C@@H]2O[C@](O)(C[C@@H](O)C[C@@H](O)[C@H](O)CC[C@@H](O)C[C@@H](O)CC(=O)O[C@H]1C)C[C@H](O)[C@H]2C(=O)O` [Amphotericin B], the “growth AUC normalised to DMSO control” value is 1.05 (inactive).

For the compound `Cn1c(=O)c2c(ncn2CC(=O)O)n(C)c1=O` [Acefylline], the “growth AUC normalised to DMSO control” value is 0.98 (inactive).

As to `Cc1ccccc1C(OCCN(C)C)c1ccccc1` (stereo not given) [Orphenadrine hydrochloride], the “growth AUC normalised to DMSO control” value is 1.02 (inactive).

On to `O=C(Nc1ccc([N+](=O)[O-])cc1Cl)c1cc(Cl)ccc1O` [Niclosamide], for which the “growth AUC normalised to DMSO control” value was 0.0756 (active).

In the case of `COc1ccc(OC)c(C(O)CNC(=O)CN)c1` (stereo not given) [Midodrine hydrochloride], the “growth AUC normalised to DMSO control” value is 1.02 (inactive).

The record behind these values is the supplement of paper PMC12350171.
